Measurements as given in PubChem BioAssay (NCI).
About 83,000 compounds went through this panel and 20% of them were active in at least one assay; those are over-represented in the sample as a whole.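 For each line, cells grew in 96-well plates with the test compound present at a single concentration for 48 hours.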 Activity calls are given as the source filed them. Rule for the calls: active = growth percent below 10; inactive = the rest.

Key:
Assay in all cases: NCI-60 one-dose screen, 48 h (100 = growth as untreated, 0 = no growth, -100 = all killed)
Conditions in all cases: 10 µM unless noted
[1] = system: BT-549 breast
[2] = system: MDA-MB-435 melanoma
[3] = system: SW-620 colon
[4] = system: MCF7 breast
[5] = system: HCT-116 colon
[6] = system: HCC-2998 colon
[7] = system: KM12 colon

Measured: growth

Clc1ccc2nc(Cl)c3ccccc3c2c1
inactive: [1] 89.6% | [2] 50.3% | [3] 78.3% | [4] 89.7% | [5] 19.4% | [6] 89.3% | [7] 55.7%

O=C(Nc1nc2ccccc2s1)c1cc(-c2ccc(F)cc2)n2nc(-c3ccccc3)cc2n1
inactive: [1] 79% | [2] 86.5% | [3] 67.8% | [4] 69.3% | [5] 45.8% | [7] 68.7%

N=C(N)/N=C(\CCc1nc2ccccc2[nH]1)c1nc2ccccc2[nH]1
inactive: [1] 104% | [2] 109% | [3] 104% | [4] 86.3% | [5] 102% | [6] 100% | [7] 103%

Cc1nn(-c2ccccc2)c(Cl)c1C(CC(=O)c1ccc(Cl)cc1)CC(=O)c1ccc(Cl)cc1
inactive: [1] 85.6% | [2] 90.9% | [3] 96.4% | [4] 92.7% | [5] 75.4% | [6] 99.1% | [7] 86.1%

CC(=O)NC1(C(=O)O)CCCC1
inactive: [1] 118% | [2] 123% | [3] 103% | [4] 97.8% | [5] 112% | [7] 119%

Clc1cccc(Cc2cn3cc(-c4ccccc4)nc3s2)c1
inactive: [1] 77.5% | [2] 33.1% | [3] 30.2% | [4] 21.1% | [5] 42.6% | [6] 17.7% | [7] 12.1%

COc1ccc(/C=C(\C#N)c2ccccc2)cc1
inactive: [1] 85.4% | [2] 12% | [3] 71.4% | [4] 103% | [5] 85.4% | [7] 49.2%

CN(C)c1ccc(/C=C\c2ccnc3ccccc23)cc1
active: [1] -0.99%
inactive: [2] 33.6% | [3] 87.7% | [4] 39.1% | [5] 62.6% | [7] 55.8%

COc1cc(/C=C/C(=O)Nc2ccc3c(c2)/C(=C\c2cccn2C)C(=O)N3)cc(OC)c1OC
inactive: [1] 46.6% | [2] 59.9% | [3] 83.1% | [5] 37.3% | [7] 33.8%
active: [4] 1.79%

Cn1c(=O)c2nc(SCc3ccccc3)n(C)c2n(C)c1=O
inactive: [1] 107% | [2] 113% | [3] 106% | [4] 106% | [5] 98.9% | [7] 104%

CC(=O)c1cc(C(=O)c2ccc3c(c2)Sc2ccccc2N3)c2c(C)cc(C)cn12
inactive: [1] 28.5% | [3] 20.8% | [4] 15.1% | [7] 11.1%
active: [2] -22.1% | [5] 3.76%

O=C1NC(=O)/C(=C\c2ccccc2)C2=C1CCCC2
inactive: [1] 35% | [5] 18.8% | [7] 18%
active: [2] -76.3% | [3] -50.2% | [4] -49%

O=C1OCCCCCCCCCC#Cc2ccccc21
inactive: [1] 124% | [2] 104% | [3] 93.9% | [4] 164% | [5] 70.4% | [7] 136%

CCc1[nH]nc(-c2ccc(OC)cc2)c1-c1ccccc1OCCN(CC)CC
inactive: [1] 87.7% | [2] 101% | [3] 104% | [4] 93.2% | [5] 83.9% | [6] 103% | [7] 106%

Cc1ccc(C(C)C)cc1NC(=O)Nc1ccc([N+](=O)[O-])cc1
inactive: [2] 11% | [3] 10.5%
active: [1] -1.5% | [4] -10.2% | [5] -23.2% | [7] 2.72%

O=[N+]([O-])c1ccc(N/N=C\c2ccccc2[N+](=O)[O-])nc1
inactive: [1] 101% | [2] 107% | [3] 107% | [4] 88.8% | [5] 102% | [6] 107% | [7] 104%

C=CCCCCCCCCC(=O)[O][Sn]([CH2]CCC)([CH2]CCC)[CH2]CCC
active: [1] -99.2% | [2] -86% | [3] -81.7% | [4] -66.4% | [5] -95.8% | [7] -92.6%

COc1cc2c(-c3nc4cc(Cl)c(F)cc4s3)cc(=O)oc2c(C)c1OC
active: [1] -81.8% | [2] -57.8% | [3] -58.3% | [4] -57.8% | [5] -2.68% | [7] -89.7%

CCc1ccc(CCN2C(=O)c3ccccc3C2=O)nc1
inactive: [1] 116% | [2] 98.9% | [3] 107% | [4] 89.5% | [5] 109% | [6] 112% | [7] 103%

O=C(Nc1ccc(C2=NCCCN2)cc1)Nc1ccc(C2=NCCCN2)cc1
inactive: [1] 100% | [2] 95.3% | [3] 99.4% | [4] 94% | [5] 67.4% | [7] 100%

Cc1c(C)c(N2C(=O)C=CC2=O)c(C)c(C)c1N1C(=O)C=CC1=O
inactive: [1] 110% | [2] 102% | [3] 81.7% | [4] 103% | [5] 83% | [7] 119%

Clc1ncn[nH]1
inactive: [1] 105% | [2] 96.9% | [3] 111% | [4] 90.3% | [5] 108% | [7] 101%

Nc1ccc2c3c(cccc13)-c1ccccc1-2
inactive: [1] 71% | [2] 96.5% | [3] 102% | [4] 88.8% | [5] 92.2% | [7] 87.8%

Cn1c(=O)c2c(nc(Br)n2CCC(=O)Nc2ccc(F)cc2)n(C)c1=O
inactive: [1] 91.8% | [2] 108% | [3] 103% | [4] 100% | [5] 85.5% | [7] 107%

N#Cc1cccc(/C=C(/C(=O)c2ccccc2)c2ccccc2)c1
inactive: [1] 26.7% | [5] 25.6% | [7] 22.3%
active: [2] 8.38% | [3] 7.39% | [4] 9.11%

COc1cc2c(cc1OCCCOc1ccc(-c3cc4ccccc4c4ccccc34)cc1)N=C[C@@H]1CCCN1C2=O
active: [1] -50.8% | [2] -30.8% | [3] -43.8% | [4] -75.1% | [5] -23.1% | [6] 2.28% | [7] -20.4%

Cc1cc2c(cc1[N+](=O)[O-])NC(CNC(C)C)CC2 (stereo not drawn)
inactive: [1] 102% | [2] 107% | [3] 111% | [4] 105% | [5] 96.2% | [7] 107%

O=C(c1ccccc1)c1ccccc1Cl
inactive: [1] 85.8% | [2] 102% | [3] 106% | [4] 107% | [5] 101% | [7] 96%

O=C(/C=C/c1ccc(O)c(O)c1)N1CCN(c2ccc(Cl)cc2)CC1
inactive: [1] 56.9% | [2] 67.9% | [3] 64% | [4] 74.9% | [5] 55.7% | [7] 73.5%

NC(N)=NC(N)=NCCCc1ccccc1
inactive: [1] 49.5% [100 µM] | [2] 60.5% [100 µM] | [3] 77.8% [100 µM] | [4] 59.2% [100 µM] | [5] 50.6% [100 µM] | [7] 78.1% [100 µM]

Cc1cc2c(C#N)n3c(c2cc1C)C(=O)C(c1ccccc1)Oc1ccccc1-3 (stereo not drawn)
active: [2] 0.71%
inactive: [1] 17% | [3] 47.3% | [4] 68.2% | [5] 12.8% | [7] 15.2%

COc1cc(/C=C/C(=O)c2ccc(F)cc2)ccc1OCCCCCOc1cc2c(cc1OC)C(=O)N1CCCC1C=N2 (stereo not drawn)
active: [1] -58% | [2] -87.5% | [3] -46.6% | [5] -23.9% | [7] -63.4%
inactive: [4] 16%

O=C1Nc2ccccc2C12Nc1cc(Cl)ccc1S2 (stereo not drawn)
inactive: [1] 76.2% | [2] 95.4% | [3] 120% | [4] 59.7% | [5] 84.5% | [7] 80.4%

COc1cc(OC)c2cc(C(=O)O)c(=O)oc2c1
inactive: [1] 77.5% | [2] 76.8% | [3] 103% | [4] 94.2% | [5] 103% | [7] 114%

COc1cc(C2=NN(C(C)=O)C(c3ccc(OC(C)=O)cc3OC(C)=O)O2)c(OC(C)=O)c2ccccc12 (stereo not drawn)
inactive: [1] 23.8% | [2] 28.8% | [3] 30.9% | [4] 14.1% | [5] 14.4% | [7] 22.3%

COc1ccc(-c2c3c(nn2-c2ccc(N)cc2)CCc2cnoc2-3)cc1OC
inactive: [1] 81.4% | [2] 94.8% | [3] 97.6% | [4] 94.1% | [5] 84.4% | [7] 82.1%

CO[C@H]1/C=C/O[C@@]2(C)Oc3c(C)c(O)c4c(O)c(c(/C=N/N5C(C)CN(Cc6ccccc6)CC5C)c(O)c4c3C2=O)NC(=O)/C(C)=C\C=C\[C@H](C)[C@H](O)[C@@H](C)[C@@H](O)[C@@H](C)[C@H](OC(C)=O)[C@@H]1C (stereo partly drawn)
inactive: [1] 125% | [2] 86.6% | [3] 80.1% | [4] 44.6% | [5] 37.9% | [7] 52.6%

O=C(CSc1nnc(Nc2ccccc2)s1)NCCc1ccc(F)cc1
inactive: [1] 109% | [2] 101% | [3] 103% | [4] 109% | [5] 99.8% | [7] 111%

C/C(=N\N1CC(=O)NC1=O)c1ccc([N+](=O)[O-])o1
inactive: [1] 100% | [2] 88.5% | [3] 97.2% | [4] 85.6% | [5] 106% | [7] 96.3%

Cc1c(C(N)=O)sc2ncn(Cc3ccccc3)c(=O)c12
inactive: [1] 62.6% | [2] 53.7% | [3] 103% | [4] 99.8% | [5] 94.7% | [7] 110%
